{
  "source": "PubChem BioAssay (NCATS)",
  "note": "Records with an inconclusive call do not appear. Active and inactive are the calls of the source. The call rests on the fitted dose curve; in most records, active means well fitted cell-killing curve with a large enough effect; inconclusive means small, poorly fitted or top-dose-only effect; inactive means no such curve, though single readings can be large or run the other way. Potency means the concentration at half of the fitted maximal effect.",
  "data": [
    {"assay": "qHTS of pediatric cancer cell lines to identify multiple opportunities for drug repurposing: Confirmatory screen for BT-37 cells (AID 1347117); further: nearly all actives have a fitted effect of over 55% in size", "settings": "BT-37 pediatric cancer cells, viability; series mostly up to 45.9 µM", "description": "Drug repurposing or repositioning has been offered as a strategy for drug development in oncology programs. This approach has special potential for childhood cancers and other rare or orphan diseases, where the expected return on new drug development has been a disincentive to pharmaceuticals.\nIn this project we exploit the poly-pharmacology of drugs to discover new indications via phenotypic screening of a panel of 19 well-characterized cell lines derived from solid tumors seen in children and adolescents. The goal is to identify approved drugs with previously unrecognized anticancer properties that has the potential to reveal new mechanisms and biological processes involved in carcinogenesis or drug resistance. We employed a titration-based paradigm (quantitative high-throughput screening or qHTS), where all compounds were tested at multiple concentrations for their effect on cell viability. Concentration-response curves (CRCs) were derived directly from the primary screen, and both potency and efficacy values were used to identify compounds with robust bioactivity profiles. We screened the NIH Chemical Genomics Center (NCGC) Pharmaceutical Collection (NPC) and Mechanism Interrogation Plate (MIPE) small molecule collections of approved and investigational compounds against these cell lines; and measured metabolically active cells after 48 hours of compound treatment as a proxy for cell viability.\nAssay Submitter: Nathalia J. Martinez, National Center for Advancing Translational Sciences, National Institutes of Health, Rockville, MD, USA; email: natalia.martinez@nih.gov\n[1] Shen, M et al. Quantitative high-throughput phenotypic screening of pediatric cancer cell lines identifies multiple opportunities for drug repurposing. Oncotarget 2017 Dec 19;9(4):4758-4772. PMID 29435139.\nThe cells were obtained from University of North Carolina (UNC), Pediatric Preclinical Testing Program (PPT), and Coriell Institute (CI).\nqHTS cell viability assay:\nCells were assayed in growth media at a density of 500-1,000 cells/well. Five microliters of cells were dispensed into 1,536-well, white, solid-bottom, TC-treated plates (Greiner Bio One) using a multidrop dispenser and incubated at 37 degrees C, 5% CO2, under a humidified atmosphere for 5 hours. Twenty-three nanoliters of compounds and controls (neutral control DMSO or positive control bortezomib at final concentration of 2.3 µM) were subsequently transferred by Kalypsys pintool. For primary screens, the MIPE collection was tested at 11-point dilutions (final concentrations range from 0.78 nM to 46 µM) and the NPC collection at 8-point dilutions (final concentrations range from 0.59 nM to 46 µM). Compounds tested in follow-up screens were assayed at 11-point dilutions. Cells were incubated for 48 hours, followed by addition of 3 µL of CellTiter-Glo (Promega). After a 15 min incubation at room temperature, samples were analyzed for luminescence intensity using a ViewLux High-throughput CCD imager equipped with clear filters.", "values": [
      {"smiles": "CCN1/C(=C/C=C/c2sc3ccccc3[n+]2CC)Sc2ccccc21", "Potency": "827 nM (active)"},
      {"smiles": "Nc1nc(Cl)nc2c1ncn2[C@@H]1O[C@H](CO)[C@@H](O)[C@@H]1F", "Potency": "329 nM (active)"},
      {"smiles": "O=C(Oc1cccc2cccnc12)c1ccccc1", "Potency": "20800 nM (active)"},
      {"smiles": "O=C(CCCN1CC=C(n2c(=O)[nH]c3ccccc32)CC1)c1ccc(F)cc1", "Potency": "inactive"},
      {"smiles": "O=[N+]([O-])c1ccc(/C=N\\O)o1", "Potency": "inactive"},
      {"smiles": "C[C@H]1O[C@@H](O[C@H]2CC[C@@]3(C)[C@H](CC[C@@H]4[C@@H]3C[C@@H](O)[C@]3(C)[C@@H](C5=CC(=O)OC5)CC[C@]43O)C2)C[C@H](O)[C@@H]1O[C@H]1C[C@H](O)[C@H](O[C@H]2C[C@H](O)[C@H](O[C@@H]3O[C@H](CO)[C@@H](O)[C@H](O)[C@H]3O)[C@@H](C)O2)[C@@H](C)O1", "Potency": "185 nM (active)"},
      {"smiles": "CCN[C@@H]1C[C@H](N)[C@@H](OC2OC(CN)=CCC2N)[C@H](O)[C@H]1O[C@H]1OC[C@](C)(O)[C@H](NC)[C@H]1O", "note": "(stereo partly drawn)", "activity change, negative = cytotoxic": "4.53% [at 0.556 µM] (inactive)"},
      {"smiles": "CCCCCCCCCCC[C@@H](C[C@@H]1OC(=O)[C@H]1CCCCCC)OC(=O)[C@H](CC(C)C)NC=O", "Potency": "inactive"},
      {"smiles": "COc1ccc(C(=O)c2ccccc2)c(O)c1", "Potency": "inactive"},
      {"smiles": "C[C@@]12C(=O)OC(=O)[C@]1(C)C1CCC2O1", "Potency": "2080 nM (active)"},
      {"smiles": "CCN(CC)CCOc1ccc2c(c1)C(=O)c1cc(OCCN(CC)CC)ccc1-2", "Potency": "20800 nM (active)"},
      {"smiles": "NC(N)=NN=C(/C=C/c1ccc([N+](=O)[O-])o1)/C=C/c1ccc([N+](=O)[O-])o1", "Potency": "1470 nM (active)"},
      {"smiles": "CCCCCCCCCCCCOCCOCCOCCOCCOCCOCCOCCOCCOCCO", "Potency": "inactive"}
    ]}
  ]
}
